Reference: PubChem BioAssay
Values without a mark were called inactive.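 Rule for the calls: active = RAM network inhibition above 8.4% in each of two replicates, 3 SD over the compound average; inconclusive = above 8.4% inhibition in only one replicate; inactive = 8.4% inhibition or less in each replicate.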

Assay: RAM signaling pathway blockade in yeast – S. cerevisiae, Pdr1DBD-CYC8 efflux-inhibited sensitized strain, primary screen (AID 1298);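 note: 0% = DMSO untreated cells without growth and 100% = 10 µM 1-NA-PP1 full growth; higher means more yeast growth rescued from 5-FOA killing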
Conditions: S. cerevisiae cbk1-as DSE1-URA3 strain, 5-FOA growth OD615, 2 d; at 50 µM; active compounds read high
Compound `O=C1CC(N2CCN(C(c3ccccc3)c3ccccc3)CC2)C(=O)N1` (stereo not drawn) has an RAM network inhibition of 5.3%.
For `CCN(CC)CCNC(=O)Cn1cnc2sc(C)c(S(=O)(=O)N3CCOCC3)c2c1=O`, the RAM network inhibition was 6.22%.
In the case of `COc1ccc(C2CC(c3ccc(F)cc3)Nc3nc(N)nn32)cc1` (stereo not drawn), the RAM network inhibition is reported as 6.59%.
`CCOc1ccccc1C(=O)NC1CCN(Cc2nnnn2C2CCCC2)CC1` showed an RAM network inhibition of 1.76%.
For `CCOc1ccc(C(=O)Nc2c3c(nn2-c2ccc(C)cc2)CS(=O)C3)cc1OCC` (stereo not drawn), the RAM network inhibition was 8.77%.
Work on `Cc1ccc(-c2nn(C)c(=O)c3ccccc23)cc1CNC(=O)c1ccco1` yielded an RAM network inhibition of 6.65%.
Compound `O=C(CNS(=O)(=O)c1ccc(C(=O)N2CCCCC2)cc1)N1CCCCC1` has an RAM network inhibition of 3.77%.
With `CCOC(=O)CON1C(=O)C(C)(C)N(OCC(=O)OCC)C(=O)C1(C)C` the RAM network inhibition was 1.33%.
Compound `Cc1[nH]c2ccc(-c3n[nH]c(=S)n3C)cc2c1C` has an RAM network inhibition of 0.57%.
In the case of `Cc1onc(-c2ccccc2Cl)c1C(=O)OCN1C(=O)c2ccccc2C1=O`, the RAM network inhibition is reported as 5.34%.
With `CSC1=NCCN1C(=O)c1cccs1` the RAM network inhibition was 1.55%.
Work on `O=C(C1CCC(CNc2c(N3CCCCC3)c(=O)c2=O)CC1)N1CCN(c2ccccn2)CC1` (stereo not drawn) yielded an RAM network inhibition of 4.92%.
In the case of `CC1CCCN(c2nc3c(c(=O)[nH]c(=O)n3C)n2Cc2ccccc2Cl)C1` (stereo not drawn), the RAM network inhibition is reported as 9.1%.
`COc1ccc(CC(=O)N2CC3(C)CC2CC(C)(C)C3)cc1OC` (stereo not drawn) showed an RAM network inhibition of 6.83%.
With `Cc1cccnc1NC(=O)c1c(O)c2ccccc2n(C)c1=O` the RAM network inhibition was -1.38%.
Work on `CCN(CC)P1(=O)OC(c2cc(OC)c(OC)c(OC)c2)=Nc2c1c(C)nn2-c1ccccc1` (stereo not drawn) yielded an RAM network inhibition of 2.4%.
For `CCOc1ccc(NC(=O)CSc2nnc(Cn3c(=O)sc4ccccc43)n2C)cc1`, the RAM network inhibition was 7.78%.
Compound `Cc1ccc(N(C(=O)CC2NC(=O)NC2=O)C2(C(=O)NC3CCCC3)CCCCC2)cc1` (stereo not drawn) has an RAM network inhibition of 3.14%.
For `Cn1c(NC(=O)Cc2ccc(F)cc2)cc(=O)n(C)c1=O`, the RAM network inhibition was 0.62%.
With `COc1ccc(C2CC(=O)c3cnc(NC(=O)c4ccccc4)nc3C2)cc1OC` (stereo not drawn) the RAM network inhibition was 5.34%.
`Cc1cccc(N2CCN(C(=O)C3CCN(c4nnc(-n5cccc5)s4)CC3)CC2C)c1` (stereo not drawn) showed an RAM network inhibition of 2.84%.
In the case of `O=C(NCc1ccccc1)c1cc(S(=O)(=O)N2CCOCC2)ccc1F`, the RAM network inhibition is reported as 3.42%.
With `O=C(CN1C(=O)C2C3C=CC(C3)C2C1=O)Nc1ccc2nccnc2c1` (stereo not drawn) the RAM network inhibition was 0.31%.
